# Hit rate of the full screen: of about 310,000 compounds, about 14,000 (4.5%) showed an effect of 50% or more. The effect is printed as a negative number. The entries come from a sample that favours strong results as a whole.
# Target: human ether-à-go-go-related gene (hERG) potassium channel (human, UniProt Q12809)
# Test: primary screen, population patch clamp on CHO cells stably expressing hERG; higher = less effect of the substance
# Procedure: Briefly, Chinese hamster ovary (CHO) cells stably expressing the hERG channel were dislodged from tissue culture flasks and dispensed into PPC plates. […] During the recording, background leak currents were estimated by a 100 ms step to -80 mV from an initial holding potential of -70 mV and subtracted from the subsequent current measurement. The campaign was conducted in two phases using slight differences in recording protocol. In the first phase, the initial voltage pulse used a 100 ms step to -30 mV from a holding potential of -70 mV, a 2 s conditioning step to +25 mV, and a 2 s test step to -30 mV. During the second phase of the screen, the potential during the conditioning step was raised to +45 mV. In both phases of the campaign, a secondary voltage pulse was applied using the same parameters as the second phase initial pulse. The initial and secondary pulses were applied in the absence of compound, and upon application of 1 μM and 10 μM test concentrations. […]
# 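Further: peak tail current of the secondary pulse compared with the same well before compound.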
# Chain of human ether-à-go-go-related gene (hERG) potassium channel (Q12809 whole entry, looked up): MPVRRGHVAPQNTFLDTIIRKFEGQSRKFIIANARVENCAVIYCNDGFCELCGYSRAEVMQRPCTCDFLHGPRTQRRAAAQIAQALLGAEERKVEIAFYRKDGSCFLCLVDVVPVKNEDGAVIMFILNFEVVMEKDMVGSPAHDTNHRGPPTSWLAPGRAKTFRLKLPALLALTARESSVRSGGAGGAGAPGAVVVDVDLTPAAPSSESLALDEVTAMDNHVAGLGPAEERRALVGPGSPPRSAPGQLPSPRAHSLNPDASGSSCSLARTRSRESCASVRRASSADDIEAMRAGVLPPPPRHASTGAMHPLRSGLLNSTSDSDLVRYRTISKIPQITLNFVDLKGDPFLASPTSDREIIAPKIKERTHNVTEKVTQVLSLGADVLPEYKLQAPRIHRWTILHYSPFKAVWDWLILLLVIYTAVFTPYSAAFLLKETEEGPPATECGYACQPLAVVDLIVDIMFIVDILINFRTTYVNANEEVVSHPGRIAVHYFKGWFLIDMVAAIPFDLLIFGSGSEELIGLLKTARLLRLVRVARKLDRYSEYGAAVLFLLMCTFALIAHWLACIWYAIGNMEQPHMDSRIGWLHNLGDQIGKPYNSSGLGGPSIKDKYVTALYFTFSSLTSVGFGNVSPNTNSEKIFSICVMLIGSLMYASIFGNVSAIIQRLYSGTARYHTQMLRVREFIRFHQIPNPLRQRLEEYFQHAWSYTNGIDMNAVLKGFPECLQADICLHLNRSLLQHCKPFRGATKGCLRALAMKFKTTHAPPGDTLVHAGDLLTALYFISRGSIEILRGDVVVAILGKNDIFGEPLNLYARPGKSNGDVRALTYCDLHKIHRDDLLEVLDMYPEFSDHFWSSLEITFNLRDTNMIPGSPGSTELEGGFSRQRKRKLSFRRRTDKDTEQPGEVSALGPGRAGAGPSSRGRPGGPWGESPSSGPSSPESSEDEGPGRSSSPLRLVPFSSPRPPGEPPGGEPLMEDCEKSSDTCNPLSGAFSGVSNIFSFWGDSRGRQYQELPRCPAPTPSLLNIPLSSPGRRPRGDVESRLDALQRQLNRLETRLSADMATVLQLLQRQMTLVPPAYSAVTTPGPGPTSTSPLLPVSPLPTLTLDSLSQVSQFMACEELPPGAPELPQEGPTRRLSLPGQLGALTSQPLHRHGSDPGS
row,SMILES,"hERG current change (%, negative = inhibition) at 10uM"
1,CC(C(=O)N1CCOCC1)c1ccc([N+](=O)[O-])cc1 (stereo not drawn),9.94%
2,O=C(CSc1nc(=O)n(CCCN2CCOCC2)c2c1CCCC2)Nc1cccc([N+](=O)[O-])c1,-67.7%
3,COc1ccc(N(C)C(=O)c2cc3c(s2)-c2ccccc2S(=O)(=O)C3)cc1,-39.9%
4,Cc1nc(CN(C)C(=O)C2CCC(=O)N(CCc3cccc(F)c3)C2)cs1 (stereo not drawn),-7.62%
5,O=C(O)c1ccc(C(=O)O)c(C(=O)c2ccccc2)c1,1.72%
6,N#Cc1ccc(CN2CCN(C(=O)CNS(=O)(=O)c3ccc4c(c3)OCCCO4)CC2)cc1,-20.8%
7,CCOc1ccc(Cl)cc1CNCCNCCO.Cl,24.3%
8,CC1(C)CC(=O)C2=C(C1)Oc1ncn(Cc3ccco3)c(=N)c1C2c1ccccc1 (stereo not drawn),-60.8%
9,COc1ccccc1NCC(O)COc1ccc(C(C)(C)C)cc1.O=C(O)C(=O)O (stereo not drawn),6.79%
10,COc1ccccc1NC(=O)CSc1nnc(Cn2c(=O)sc3ccccc32)n1C,-44%
11,COc1cccc(NC(=S)N(Cc2ccccn2)Cc2ccccc2Cl)c1,5.73%
12,COC(=O)c1cc(S(=O)(=O)NCC2CCN(Cc3ccc(Cl)cc3)CC2)c[nH]1,-71.2%
13,COC(/C=C/Nc1ccc(Br)cc1)=C(C#N)C#N,-39.3%
14,Cc1ccc(-c2noc(CN3CCC(C(N)=O)CC3)n2)cc1,21.9%
15,COc1cc(OC)cc(-c2nnc(SCC(=O)N3CCOCC3)o2)c1,9.82%
16,COc1cccc(C(=O)N2CCC(CCC(=O)Nc3cccc(C)c3)CC2)c1,-28.6%
17,C=CCNCCCCOc1ccc(Br)cc1C.O=C(O)C(=O)O,-41%
18,Cc1cccc(-n2cnc3cc(C(=O)N4CCCCC4)ccc32)c1,-21.3%
19,OC1C2(Cc3ccccc3)CN3CCN(C2)CC1(Cc1ccccc1)C3 (stereo not drawn),-1.47%
20,c1ccc(Cn2c(-c3ccco3)nc3nc4ccccc4nc32)cc1,6.13%
21,C=C1C(C(=O)N2CCN(C)CC2)C1C(=O)N1CCN(C)CC1 (stereo not drawn),-2.23%
22,CCc1ccccc1N(C(C)=O)c1nc(CCl)cs1,6.77%
23,Cc1ccc(S(=O)(=O)NCCOc2cc(C)ccc2C)cc1,-6.41%
24,O=C(c1ccccn1)C1CCCN(Cc2nc(Cc3cccc(F)c3)no2)C1 (stereo not drawn),-5.63%

row,SMILES,"hERG current change (%, negative = inhibition) at 10uM"
1,O=C(NNS(=O)(=O)c1ccc(CCCl)cc1)C(O)(c1ccccc1)c1ccccc1,-55.9%
2,COc1ccccc1NC(=O)CN1CCN(C(=O)c2ccco2)CC1,-22%
3,Cn1c(N)c(C(=O)COC(=O)CC2CC3CCC2C3)c(=O)n(C)c1=O (stereo not drawn),-64.4%
4,O=c1cc[nH]c2c(C(F)(F)F)cccc12,-0.945%
5,Cc1cc(N)ccc1NC(=O)CN1CCCC1,21.2%
6,CN(C)S(=O)(=O)c1ccc(C(=O)OCC(=O)Nc2ccccc2OC(F)F)cc1,-5.82%
7,Cc1ccc(-c2noc(C3CCCN(C(=O)c4ccccc4Br)C3)n2)cc1 (stereo not drawn),0.00198%
8,O=C(O)C(=O)O.c1ccc(OCCN2CCN(C(c3ccccc3)c3ccccc3)CC2)cc1,-14.6%
9,CNc1cncc(C(=O)O)c1,7.43%
10,CCc1cc2c(SCC(=O)NC3CCS(=O)(=O)C3)ncnc2s1 (stereo not drawn),-1.87%
11,Cc1nc2c(C)cccc2cc1C(=O)N/N=C/c1ccc(N(C)C)cc1,-9.49%
12,COc1ccc2[nH]c3c(c2c1)CCN[C@H]3C,-3.82%
13,COc1cc(/C=N/NC(=O)COc2ccccc2C)ccc1OC(=O)c1cccs1,-0.671%
14,CC(=O)N1C(Nc2ccc(Cl)cc2)CCN1c1ccccc1 (stereo not drawn),9.96%
15,Cc1ccccc1OC(C)C(=O)N1CCC(Cc2ccccc2)CC1 (stereo not drawn),-17.5%
16,CSc1cccc(NC(=S)N(CCC(C)C)C2CCN(C(C)C)CC2)c1,-52.5%
17,Cc1c(NC(=O)c2cc3nc(-c4ccc(Cl)cc4)cc(C(F)(F)F)n3n2)c(=O)n(-c2ccccc2)n1C,-55.3%
18,Cl.O=C1Cc2ccccc2Sc2cc(OCCCN3CCCCC3)ccc21,-69.8%
19,CC(C)=CC(=O)O[C@H]1[C@@H]2[C@H](C)C(=O)O[C@@H]2C[C@@H](C)[C@@H]2[C@@H](O)CC(=O)[C@]21C,22.4%
20,CN1CC(C(=O)c2cccc(C(F)(F)F)c2)C(c2ccc(Cl)cc2)C1 (stereo not drawn),-20%
21,Cc1ccccc1CN1C(=O)[C@@H]2Cc3c([nH]c4ccccc34)C(C)(C)N2C1=O,19%
22,O=C(NCCCN1CCN(c2ccccc2F)CC1)C1CCN(S(=O)(=O)c2cccs2)CC1,-60.6%
23,COc1ccc(OC)c(NC(=O)C2CCN(C(=O)C3CC(=O)N(c4ccc(C)cc4)C3)CC2)c1 (stereo not drawn),-37.7%
24,C[N+]1(C)C2CCC1CC(OC(=O)c1ccco1)C2.[Br-] (stereo not drawn),7.81%
